# Screens as filed in PubChem BioAssay.
# Mcl1 Noxa PPI = Mcl-1/Noxa interaction inhibition; Q07820; TR-FRET Mcl-1/Noxa peptide binding, 2 h; inhibition, % at 21.7 µM; hit rate 1.5% among 220,000; AID 1022;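 active = compounds that cut the protein-peptide binding signal by more than 50% relative to plate controls in a single-dose test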;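 note: His-tagged Mcl-1 with rhodamine Noxa BH3 peptide and terbium anti-His antibody; 0% = Mcl-1 plus Noxa peptide wells and 100% = peptide-only wells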
# Target sequence (Q07820 whole entry, looked up): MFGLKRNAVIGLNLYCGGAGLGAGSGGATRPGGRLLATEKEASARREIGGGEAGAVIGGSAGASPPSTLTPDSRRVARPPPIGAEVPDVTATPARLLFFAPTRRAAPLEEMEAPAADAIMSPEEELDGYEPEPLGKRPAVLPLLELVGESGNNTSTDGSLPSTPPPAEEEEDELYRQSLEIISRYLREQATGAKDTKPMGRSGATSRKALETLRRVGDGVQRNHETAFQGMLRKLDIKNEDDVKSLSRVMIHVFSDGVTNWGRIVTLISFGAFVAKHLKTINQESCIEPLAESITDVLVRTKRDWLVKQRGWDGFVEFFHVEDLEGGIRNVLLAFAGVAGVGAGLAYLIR
# Mcl1-Bid inh = Mcl-1/Bid interaction inhibition | Q07820 | TR-FRET Mcl-1/Bid-Dy647 peptide binding, 1536-well | inhibition, % at 21.7 µM | hit rate 0.97% among 220,000 | AID 1021;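 active = compounds that cut the binding signal by more than half at the single screening dose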;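 note: His-tagged Mcl-1 with europium anti-His antibody binding Bid BH3 peptide; 0% = Mcl-1 plus peptide wells and 100% = peptide-only wells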
# TLR9-MyD88 inh = blocks human TLR9 binding to MyD88. inhibition, % at 4.98 µM. hit rate 0.21% among 340,000. Q9NR96+Q99836. CHO BLA complementation TLR9-MyD88, CCF4 FRET ratio;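 active = inhibition above the mean over all tested compounds plus 3 SD, cut at about 21% in these data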;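 note: 0% = DMSO only wells and 100% = clavulanate BLA inhibitor control wells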
# NOD2 RIPK2 PPI = blocks binding of human NOD2 to RIPK2; O43353; inhibition, % at 4.98 µM; hit rate 0.38% among 360,000; CHO BLA complementation NOD2-RIPK2, CCF4 ratio; in the data active = inhibition above about 21%;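 note: 0% = vehicle only and 100% = reference blocker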
# Mcl-1 Bim block = inhibitors of Bim-Mcl-1 interaction, human; Bead-based flow cytometry, Bim peptide-Mcl-1 binding; AID 1009; inhibition, % at 10 µM; hit rate 0.1% among 190,000; in the data active = inhibition above about 40%;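 note: 0% = no compound tracer wells and 100% = peptide blocker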
# TLR4-MyD88 BLA = TLR4-MyD88 interaction inhibition in cells; hit rate 0.18% among 200,000; HeLa CL3-4 TLR4/MyD88 BLA complementation, FRET ratio; inhibition, % at 8.4 µM; in the data active = inhibition above about 25%;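 note: 0% = vehicle and 100% = reference inhibitor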
# * marks the source's active call; other numbers are inactive results; nt = no result shown. A selection: hits, their analogues and other compounds. The true share with any hit is near 1.8%.
SMILES,Mcl1 Noxa PPI,Mcl1-Bid inh,TLR9-MyD88 inh,NOD2 RIPK2 PPI,Mcl-1 Bim block,TLR4-MyD88 BLA
O=C(Nc1ccc2c(c1)C(=O)NC2=O)c1ccc(Cl)s1,7.9,-3.5,11.0,-7.3,-2.0,-4.9
N#CC(=Cc1ccccn1)c1nc(-c2ccc(Cl)cc2)cs1,nt,nt,11.5,3.6,nt,nt
CSCC[C@H](NC(=O)OC(C)(C)C)c1nnc(SCC(=O)N(C)C)o1,67.4*,-49.0,-1.4,5.1,2.0,-8.0
O=C(NCc1ccc(F)cc1)c1c2c(nc3ccccc13)CCN(Cc1ccccc1)C2,2.3,-51.9,1.8,0.6,-1.0,-2.5
N#Cc1ccccc1OCC(=O)Nc1ccccc1C(=O)NC1CC1,nt,nt,-11.8,-0.7,nt,nt
C=C(C)C(=O)Nc1cccc(C2=NOC3(C2)C[C@H](C(N)=O)N(C(=O)/C=C/C)C3)c1 (stereo partly drawn),76.1*,-54.2,2.5,-12.2,nt,nt
CC(=O)Cc1nsc(NC(=O)c2ccc(-c3cc(C(F)(F)F)ccc3Cl)o2)n1,6.0,68.0*,-5.2,1.7,-3.0,-10.6
Cc1ccc(-c2nc(N/N=C/c3cccc([N+](=O)[O-])c3)c3ccccc3n2)cc1,54.2*,60.3*,3.0,0.6,-2.0,-6.9
CN1C(=O)/C(=C/c2ccccc2OCc2cccc(F)c2)NC1=S,5.3,77.7*,-1.1,8.2,-3.0,0.5
Cc1[nH]n(-c2ccccc2)c(=O)c1C(c1ccccc1[N+](=O)[O-])C(C#N)C#N (stereo not drawn),nt,nt,0.7,-3.2,nt,nt
O=C(Nc1ccc(CCC(=O)N2CCCC2)cc1)c1ncn[nH]1,21.9,95.5*,-7.9,-11.5,-4.0,-1.5
CC1CC(C)CN(CCOCCSc2ccccc2)C1 (stereo not drawn),17.7,69.0*,-15.7,-7.4,-5.0,-4.2
Clc1ccc2c(N/N=C/c3ccccc3Br)ccnc2c1,58.0*,63.2*,3.7,-4.6,0.0,-9.8
O=C(CSc1nc2ccsc2c(=O)n1Cc1ccc(C(=O)O)cc1)NCC1CCCO1 (stereo not drawn),13.5,18.1,-4.9,-5.5,73.0*,-9.5
Cc1ccc(NC(=O)CSc2nnc3ccccn23)cc1S(=O)(=O)N1CCOCC1,-2.7,3.4,-1.3,-10.1,0.0,1.2
COc1ccccc1/C=C1\SC(=S)N(CCC(=O)Nc2cc(C)on2)C1=O,nt,nt,-3.9,-4.6,nt,nt
COc1cc(C=Nc2cccc(C)c2)c(O)c([N+](=O)[O-])c1,39.0,-80.7,9.3,-1.0,53.0*,0.2
COc1ccc(CNC(=O)CN(C(=O)CCC(=O)Nc2nccs2)c2cccc(C)c2)cc1,nt,nt,3.3,-9.5,nt,nt
O=C1/C(=C\c2cccc(O)c2O)SC(=S)N1Cc1ccccc1,nt,nt,5.8,10.2,nt,nt
CC(C)n1c(SCC(=O)Nc2ccc3c(c2)OCO3)nc2c1c(=O)n(C)c(=O)n2C,-0.2,71.7*,-5.0,-7.3,1.0,-14.5
COc1ccc(CCNc2nc(-c3ccc(O)cc3)cs2)cc1OC,nt,nt,-55.6,-2.3,nt,nt
COc1cc(/C=N/NC(=O)c2ccncc2)c([N+](=O)[O-])cc1OC,nt,nt,1.5,-11.5,nt,nt
CN(C)c1oc(-c2ccccc2Cl)nc1P(=O)(c1ccccc1)c1ccccc1,64.1*,-11.6,-1.1,10.4,0.0,4.7
Oc1ccc(-c2cn3c(n2)SCC3)cc1O,95.2*,-133.6,-4.2,-1.3,7.0,-9.9
COCCN1C(=O)Cc2c1nc(N)c1c(N)nc(N3CCN(c4ccc(F)cc4)CC3)c(C#N)c21,60.7*,-5.9,0.4,-1.0,0.0,-8.4
SMILES,Mcl1 Noxa PPI,Mcl1-Bid inh,TLR9-MyD88 inh,NOD2 RIPK2 PPI,Mcl-1 Bim block,TLR4-MyD88 BLA
C[C@H]1C=C(C(=O)NCc2ccccc2)O[C@@H](OCc2ccc(CO)cc2)C1,21.2,21.6,3.6,5.0,-3.0,-11.0
Cc1cc(C)c2c(=O)[nH]c(SCC(=O)c3ccc(F)c(C)c3)nc2n1,-225.4,58.9*,-4.3,4.8,-6.0,-3.9
COc1cc(/C=C2\S/C(=N/S(=O)(=O)c3ccccc3)NC2=O)c([N+](=O)[O-])cc1OC,57.0*,14.2,2.4,1.8,nt,0.2
CS(=O)(=O)Nc1ccccc1-c1cccc2nccn12,nt,nt,nt,7.3,nt,nt
COc1cc(C2Nc3cccc4cccc(c34)N2)cc(OC)c1OC(C)=O,82.5*,12.4,-28.9,2.0,10.0,3.0
CCN(CC(=O)NCc1ccc(F)cc1)C(=O)/C=C/c1ccc(S(=O)(=O)N(CC)CC)cc1,nt,nt,0.2,-5.5,nt,nt
CCOC(=O)C1=C(Cc2ccc(F)cc2)C(=O)c2ccccc2C1=O,45.8,-3.6,15.6,30.4*,0.0,-2.1
C#CCOCCOCCOCCNc1nc(N2CCN(C(=O)CCCCCCCCCCNC(=O)[C@H](CCCCN)n3cc(CCO)nn3)CC2)nc(N2CCN(C(=O)CCCCCCCCCCNC(=O)[C@@H]([C@H](C)O)n3cc(C)nn3)CC2)n1,nt,nt,-13.0,11.0,nt,nt
COc1cccc(-c2nn(C)c3sc(C(=O)NCc4ccc(C)o4)cc23)c1,59.8*,-7.9,1.7,3.0,2.0,-6.2
CCOC(=O)C(C(=O)OCC)C(=O)c1cccc2ccc3ccccc3c12,nt,nt,-3.6,-10.5,nt,nt
O=C1NN(c2ccccc2)C(=O)/C1=C/c1ccc(Sc2cccc3ccccc23)o1,50.6*,-40.6,-4.1,-8.4,-3.0,-3.7
CNc1cnn(-c2ccccc2)c(=O)c1Cl,9.6,-11.9,1.0,-1.3,-2.0,-1.4
Cc1cccc(C)c1NC(=O)C1(C)CCC(=O)N1C1CCN(Cc2ccccc2)CC1 (stereo not drawn),nt,nt,nt,-7.4,nt,nt
COCCN=c1scc(-c2cccs2)n1/N=C/c1ccc(O)c(O)c1O,89.3*,-64.9,2.5,2.8,4.0,-8.3
Clc1ccc2c(N/N=C/c3cccc(Br)c3)ccnc2c1,46.9,60.5*,2.2,11.2,10.0,4.3
COc1cccc(-c2nn(C)c3sc(C(=O)NCc4ccc5c(c4)OCO5)cc23)c1,-15.9,-8.6,-9.3,5.0,0.0,14.7
CCOc1ccc(/C=N/NC(=O)c2cc(-c3ccco3)nc3ccccc23)cc1,44.9,-18.6,7.4,-4.7,0.0,-15.4
C=CCn1c(N2CCCCCC2)nc2c1c(=O)n(C)c(=O)n2C,97.7*,41.2,-2.4,-7.8,0.0,7.5
COc1cccc(NS(=O)(=O)c2ccc3[nH]cc(C(=O)NCCN4CCOCC4)c(=O)c3c2)c1,nt,nt,2.5,-14.2,2.0,-5.2
CCOc1ccc(C(=O)N[C@H](C(=O)Nc2ccccc2OC)C(C)C)cc1,nt,nt,-6.9,10.8,nt,nt
CC1CCN(c2ccc3nnc(CCC(=O)Nc4cccc(F)c4)n3n2)CC1,nt,nt,5.5,10.1,nt,nt
Cc1cccc2c(N=O)c(O)[nH]c12,55.0*,-50.2,11.5,2.2,nt,nt
COc1cc(OC)c([N+](=O)[O-])cc1/C=N/NC(=O)c1ccncc1,71.5*,-5.4,7.5,4.9,7.0,-4.7
O=C1N=C2N(CCN3CCCCC3)c3ccccc3N2/C1=C\c1ccc([N+](=O)[O-])o1,12.3,83.1*,nt,nt,0.0,-10.0
